# Experimental data published in PubChem BioAssay AID2284122 (EPA ToxCast).
# Active and inactive are the calls of the source. The calls were made as follows: active = hit-call score of the fitted dose curve at least 0.9, where 1 is the maximum; inactive = score below 0.9.
# Target: human TRKA Receptor Tyrosine Kinase, NTRK1 (gene 4914) (UniProt P04629)
# Experiment: ERF_FR_ENZ_hNTRK1: Eurofins (ERF) Enzymatic Radiometric [Km ATP] KinaseProfiler LeadHunter Assay for human TRKA Receptor Tyrosine Kinase
# Procedure: ERF_FR_ENZ_hNTRK1 is a biochemical, single-readout assay that uses extracted gene-proteins in a cell-free assay. Measurements were taken 0.16 hour after chemical dosing in a 96-well plate. See TRKA Human RTK Kinase Enzymatic LANCE Assay [Km ATP], Cerep.ERF_FR_ENZ_hNTRK1 is an assay component calculated from the ERF_FR_ENZ_hNTRK1 assay. It is designed to measure enzyme activity using a type of enzyme reporter as detected by fluorescence intensity with LANCE technology.Data from the assay component ERF_FR_ENZ_hNTRK1 was analyzed at the assay endpoint, ERF_FR_ENZ_hNTRK1, in the positive analysis fitting direction relative to DMSO as the negative control and baseline of activity. Using a type of enzyme reporter, loss-of-signal activity can be used to understand changes in enzymatic activity as they relate to gene NTRK1. To generalize the intended target to other relatable targets, this assay endpoint is annotated to the kinase intended target family, where the subfamily is receptor tyrosine kinase.
# TrkA (h) is incubated with 8 mM MOPS pH 7.0, 0.2 mM EDTA, 250 uM […], 10 mM MgAcetate and [g- 33P]-ATP (specific activity and concentration as required). The reaction is initiated by the addition of the Mg/ATP mix. After incubation for 40 minutes at room temperature, the reaction is stopped by the addition of phosphoric acid to a concentration of 0.5%. An aliquot of the reaction is then spotted onto a filter and washed four times for 4 minutes in 0.425% phosphoric acid and once in methanol prior to drying and scintillation counting.Compound should be supplied in 100% DMSO.We require a stock solution at a concentration of at least 50x higher than the Final Assay Concentration of your cpd. A 10mM stock is also acceptable.When ordering fewer than 60 kinase assays, we need 120uL of 50x concentrated stock. For more than 60 assays, we need 420 uL of 50xcc stock. Please apply the conversion if you provide 10mM stock solution or compounds in powder form (pre-weighed is required) From 50 cpds supplied as solids, the TAT will be extended.
# human TRKA Receptor Tyrosine Kinase, NTRK1 (gene 4914), sequence (P04629 whole entry, looked up): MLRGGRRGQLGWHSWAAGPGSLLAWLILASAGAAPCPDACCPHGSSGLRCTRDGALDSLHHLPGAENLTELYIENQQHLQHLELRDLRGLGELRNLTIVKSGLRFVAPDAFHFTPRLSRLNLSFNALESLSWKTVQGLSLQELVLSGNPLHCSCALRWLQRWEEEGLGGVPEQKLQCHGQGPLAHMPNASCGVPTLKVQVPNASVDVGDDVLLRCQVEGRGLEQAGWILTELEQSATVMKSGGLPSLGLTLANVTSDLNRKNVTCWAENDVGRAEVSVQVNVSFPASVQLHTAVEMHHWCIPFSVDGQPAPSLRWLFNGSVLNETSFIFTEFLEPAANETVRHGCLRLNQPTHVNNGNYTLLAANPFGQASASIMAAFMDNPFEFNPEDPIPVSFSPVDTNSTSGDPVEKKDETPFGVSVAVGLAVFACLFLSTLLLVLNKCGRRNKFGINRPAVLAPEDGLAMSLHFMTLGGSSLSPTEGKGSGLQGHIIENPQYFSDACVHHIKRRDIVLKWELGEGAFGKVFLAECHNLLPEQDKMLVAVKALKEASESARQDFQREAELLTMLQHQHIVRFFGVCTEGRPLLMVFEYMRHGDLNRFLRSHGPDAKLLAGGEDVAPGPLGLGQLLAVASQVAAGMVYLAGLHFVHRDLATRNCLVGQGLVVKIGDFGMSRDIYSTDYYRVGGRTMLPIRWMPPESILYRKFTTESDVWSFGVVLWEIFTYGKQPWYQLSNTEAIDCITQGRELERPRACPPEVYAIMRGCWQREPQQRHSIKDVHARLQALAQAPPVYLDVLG
SMILES,outcome,AC50
COc1cc(CCC(=O)CC(=O)CCc2ccc(O)c(OC)c2)ccc1O,inactive,
O=C(/C=C/c1ccc(O)cc1)CC(=O)/C=C/c1ccc(O)cc1,inactive,
COc1cc(/C=C/C(=O)CC(=O)/C=C/c2ccc(O)c(OC)c2)ccc1O,,3.85 µM (active)
